According to PubChem BioAssay:
For some assays here: Entries with a potency or affinity are not part of this list. Active and inactive are the calls of the source. Unless noted, no rule for the calls is given here.

Tests used:
[1] = antimalarial activity against Dd2 strain (AID 2302;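 active = growth inhibition above 50% at the single 2 µM test dose, taken to imply half-maximal potency below 2 µM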;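 also: 0% = DMSO untreated growth and 100% = chloroquine plus artemisinin killed control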); conditions: P. falciparum Dd2 in RBCs, LDH growth readout, 72 h; at 2 µM; active compounds read high
[2] = human hepatoma cell viability loss – ATP luminescence, cytotoxicity control for P. falciparum antimalarial project, primary screen (AID 2303;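 active = inhibition above 50%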;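 also: 0% = DMSO wells and 100% = digitonin-killed cells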); conditions: HepG2 viability, 24-48 h, at 10 µM, active compounds read high
[3] = molecular target: L-lactate dehydrogenase (Plasmodium falciparum (isolate CDC / Honduras)) (UniProt Q27743); test: PfLDH activity inhibition – cell lysate, 3D7 strain, counter-screen for P. falciparum growth inhibition project (AID 2304);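 also: 0% = vehicle and 100% = reference inhibitor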; conditions: P. falciparum 3D7 crude extract, LDH APAD/NBT absorbance; at 2 µM; active compounds read high
Sequence of L-lactate dehydrogenase (Plasmodium falciparum (isolate CDC / Honduras)) (Q27743 whole entry, looked up): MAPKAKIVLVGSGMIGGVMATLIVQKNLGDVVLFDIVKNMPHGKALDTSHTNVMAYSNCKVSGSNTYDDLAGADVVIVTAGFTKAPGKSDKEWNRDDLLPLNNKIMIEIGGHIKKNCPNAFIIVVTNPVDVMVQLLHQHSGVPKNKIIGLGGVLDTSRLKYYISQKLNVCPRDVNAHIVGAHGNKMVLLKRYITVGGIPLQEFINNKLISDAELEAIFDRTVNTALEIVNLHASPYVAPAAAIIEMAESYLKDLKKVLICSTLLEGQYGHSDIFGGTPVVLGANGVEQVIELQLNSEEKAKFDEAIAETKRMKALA

[4] = inhibition of 3D7 malaria parasite growth – strain 3D7 (AID 2306);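 also: 0% = DMSO wells and 100% = chloroquine plus artemisinin control wells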; conditions: P. falciparum 3D7 erythrocytic growth, LDH absorbance, 72 h; at 2 µM; active compounds read high
[5] = molecular target: Calcium-dependent protein kinase 1 (Plasmodium falciparum (isolate 3D7)) (UniProt P62344); test: PfCDPK1 kinase inhibitors, biochemical, TCAMS library (AID 1159585; cut-off not given, nearly all actives have IC50 up to about 0.98 µM;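 also: inhibitors leave more ATP so luminescence rises with inhibition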); conditions: recombinant PfCDPK1, Kinase-Glo ATP depletion luminescence
Sequence of Calcium-dependent protein kinase 1 (Plasmodium falciparum (isolate 3D7)) (P62344 whole entry, looked up): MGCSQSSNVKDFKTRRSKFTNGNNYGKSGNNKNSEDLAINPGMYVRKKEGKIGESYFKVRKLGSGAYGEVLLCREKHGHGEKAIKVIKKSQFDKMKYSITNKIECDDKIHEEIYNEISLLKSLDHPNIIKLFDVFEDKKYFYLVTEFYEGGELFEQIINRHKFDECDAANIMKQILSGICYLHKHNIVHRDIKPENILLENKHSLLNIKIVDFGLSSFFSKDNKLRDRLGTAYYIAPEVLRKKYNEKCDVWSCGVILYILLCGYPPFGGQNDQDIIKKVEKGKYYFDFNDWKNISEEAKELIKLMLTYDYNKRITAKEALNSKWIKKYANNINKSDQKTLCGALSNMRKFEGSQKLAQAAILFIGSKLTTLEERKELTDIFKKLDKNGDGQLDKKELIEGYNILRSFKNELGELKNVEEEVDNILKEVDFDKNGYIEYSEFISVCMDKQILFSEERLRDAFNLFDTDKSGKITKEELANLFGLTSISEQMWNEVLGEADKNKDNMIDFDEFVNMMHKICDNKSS

[6] = molecular target: Plasmodium falciparum protein kinase 6 (PK6, PF3D7_1337100) (UniProt Q8IDW1); test: PfPK6 kinase inhibitors, biochemical, TCAMS library (AID 1159586); conditions: recombinant PfPK6, Kinase-Glo ATP depletion luminescence
Sequence of Plasmodium falciparum protein kinase 6 (PK6, PF3D7_1337100) (Q8IDW1 1-305): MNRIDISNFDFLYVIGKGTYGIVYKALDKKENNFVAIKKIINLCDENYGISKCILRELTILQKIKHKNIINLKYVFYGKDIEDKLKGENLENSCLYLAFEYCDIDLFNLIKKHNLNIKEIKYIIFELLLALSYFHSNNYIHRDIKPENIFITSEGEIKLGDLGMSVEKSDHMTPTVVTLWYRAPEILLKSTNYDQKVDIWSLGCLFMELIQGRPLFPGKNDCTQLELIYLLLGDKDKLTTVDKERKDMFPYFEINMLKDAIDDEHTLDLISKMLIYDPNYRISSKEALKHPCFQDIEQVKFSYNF

[7] = molecular target: Protein kinase 7 (PK7), Plasmodium falciparum 3D7 (PF3D7_0213400) (UniProt Q7YTF7); test: inhibition of Plasmodium PK7 catalytic activity – biochemical, TCAMS antimalarial set, Kinase-Glo luminescence (AID 1159587); conditions: recombinant PfPK7, Kinase-Glo ATP depletion luminescence
Sequence of Protein kinase 7 (PK7), Plasmodium falciparum 3D7 (PF3D7_0213400) (Q7YTF7 1-343): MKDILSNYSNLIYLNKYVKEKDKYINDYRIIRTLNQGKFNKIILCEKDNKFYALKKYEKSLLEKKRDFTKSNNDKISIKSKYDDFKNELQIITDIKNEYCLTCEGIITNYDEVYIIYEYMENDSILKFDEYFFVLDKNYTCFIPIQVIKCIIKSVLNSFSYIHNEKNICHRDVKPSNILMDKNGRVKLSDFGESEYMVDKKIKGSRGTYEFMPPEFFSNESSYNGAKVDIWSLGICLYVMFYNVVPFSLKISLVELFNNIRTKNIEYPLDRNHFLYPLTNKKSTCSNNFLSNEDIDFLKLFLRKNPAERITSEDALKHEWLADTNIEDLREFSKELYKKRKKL

[8] = molecular target: Calcium-dependent protein kinase 4 (Plasmodium falciparum (isolate 3D7)) (UniProt Q8IBS5); test: PfCDPK4 kinase inhibitors, biochemical, TCAMS library (AID 1159588; cut-off not given, nearly all actives have IC50 up to about 0.91 µM); conditions: recombinant PfCDPK4, Kinase-Glo ATP depletion luminescence
Sequence of Calcium-dependent protein kinase 4 (Plasmodium falciparum (isolate 3D7)) (Q8IBS5 whole entry, looked up): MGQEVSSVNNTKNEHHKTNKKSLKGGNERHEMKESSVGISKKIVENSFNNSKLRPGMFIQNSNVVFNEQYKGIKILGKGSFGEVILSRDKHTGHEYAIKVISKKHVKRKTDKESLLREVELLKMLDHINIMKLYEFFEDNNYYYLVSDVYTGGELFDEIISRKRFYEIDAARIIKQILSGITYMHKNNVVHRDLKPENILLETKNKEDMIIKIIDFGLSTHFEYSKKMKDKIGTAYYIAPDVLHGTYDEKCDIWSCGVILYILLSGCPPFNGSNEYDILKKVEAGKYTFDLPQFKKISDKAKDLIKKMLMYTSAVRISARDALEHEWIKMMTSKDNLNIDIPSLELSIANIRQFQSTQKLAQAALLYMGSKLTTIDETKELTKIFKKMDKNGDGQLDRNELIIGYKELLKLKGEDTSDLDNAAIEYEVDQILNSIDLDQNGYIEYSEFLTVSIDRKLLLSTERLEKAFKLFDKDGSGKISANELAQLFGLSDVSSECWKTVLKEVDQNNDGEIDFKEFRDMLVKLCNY

Cn1cncc1CCCN(Cc1ccc(-c2ccc(C(F)(F)F)cc2)cc1)C(=O)Cn1c(CCc2cccc(F)c2F)cc(=O)c2cccnc21
active: growth inhibition [1] 59% | growth inhibition [4] 85%
inactive: inhibition [2] 17% | inhibition [3] -2% | outcome [5] | outcome [6] | outcome [7] | outcome [8]

C=CCOC(=O)N1CCC(CNCc2cccc(-c3ccc(-c4nc5ccccc5[nH]4)s3)c2)C1 (stereo not given)
inactive: inhibition [2] 9% | inhibition [3] 0% | outcome [5] | outcome [6] | outcome [7] | outcome [8]
active: growth inhibition [1] 63% | growth inhibition [4] 99%

O=C(CC(=O)Nc1cc(Cl)cc(Cl)c1)Nc1cc(Cl)cc(Cl)c1
active: growth inhibition [1] 96% | growth inhibition [4] 95%
inactive: inhibition [2] -4% | inhibition [3] -2% | outcome [5] | outcome [6] | outcome [7] | outcome [8]

Cc1cccc2[nH]c(-c3cccc(-c4cccc(NC(=O)c5cccnc5Cl)c4)c3)nc12
inactive: growth inhibition [1] 32% | inhibition [2] -1% | inhibition [3] 0% | outcome [5] | outcome [6] | outcome [7] | outcome [8]
active: growth inhibition [4] 97%

CN(C)c1ccc(CN2CCC(NC(=O)c3ccc(-c4ccccc4F)s3)CC2)cc1
inactive: growth inhibition [1] 27% | inhibition [2] 41% | inhibition [3] -3% | outcome [5] | outcome [6] | outcome [7] | outcome [8]
active: growth inhibition [4] 86%

Cc1cccc2[nH]c(-c3ccc(-c4ccc(NC(=O)C(=O)c5cccn5C)cc4)cc3)nc12
inactive: growth inhibition [1] 15% | inhibition [2] 40% | inhibition [3] 8% | outcome [5] | outcome [6] | outcome [7] | outcome [8]
active: growth inhibition [4] 95%

O=C(c1csc(-c2cccnc2)n1)N1CCc2cc3nccc(N4CCN5CCC[C@H]5C4)c3cc21
inactive: inhibition [2] -7% | inhibition [3] -3% | outcome [5] | outcome [6] | outcome [7] | outcome [8]
active: growth inhibition [1] 78% | growth inhibition [4] 97%

Cc1cc(N)c2cc(NC(=O)CCC(=O)Nc3ccc4nc(C)cc(N)c4c3)ccc2n1
active: growth inhibition [1] 77% | growth inhibition [4] 85%
inactive: inhibition [2] -2% | inhibition [3] 1% | outcome [5] | outcome [6] | outcome [7] | outcome [8]

Cc1ccc(CN2CCN(Cc3cccc(NC(=O)c4ccc5ccccc5c4)c3)CC2)cc1C
inactive: growth inhibition [1] 23% | inhibition [3] -4% | outcome [5] | outcome [6] | outcome [7] | outcome [8]
active: inhibition [2] 62% | growth inhibition [4] 89%

COc1ccc2nccc([C@@H](O)CN3CCC(NC(=O)/C=C/c4ccc5cc(C)[nH]c5c4)CC3)c2c1
inactive: inhibition [2] 7% | inhibition [3] -6% | outcome [5] | outcome [6] | outcome [7] | outcome [8]
active: growth inhibition [1] 93% | growth inhibition [4] 97%

CC(C)CN1C(=O)c2ccccc2C(C(=O)Nc2cccc(C#N)c2)C1c1cccs1 (stereo not given)
active: growth inhibition [1] 100% | growth inhibition [4] 101%
inactive: inhibition [2] 11% | inhibition [3] -4% | outcome [5] | outcome [6] | outcome [7] | outcome [8]

COc1cc(Cn2ccc3c4c(N)nc(N)nc4ccc32)cc(OC)c1OC
inactive: inhibition [3] 3% | outcome [5] | outcome [6] | outcome [7] | outcome [8]
active: growth inhibition [1] 97% | inhibition [2] 66% | growth inhibition [4] 94%

Cc1ccc2c(NN=Cc3cccc(Cl)c3)cc(C)nc2c1
inactive: inhibition [3] -2% | outcome [5] | outcome [6] | outcome [7] | outcome [8]
active: growth inhibition [1] 52% | inhibition [2] 50% | growth inhibition [4] 96%

NCCc1cccc(-c2cnc3[nH]cc(-c4ccc(C(=O)O)cc4)c3c2)c1
active: growth inhibition [1] 98% | growth inhibition [4] 99%
inactive: inhibition [2] 4% | inhibition [3] -2% | outcome [5] | outcome [6] | outcome [7] | outcome [8]

Cc1cc(Nc2ccccc2)nc(NCCOc2ccccc2)n1
active: growth inhibition [4] 100%
inactive: growth inhibition [1] 48% | inhibition [2] -5% | inhibition [3] -1% | outcome [5] | outcome [6] | outcome [7] | outcome [8]

COc1ccc2nccc(NC(=O)CNCc3ccc(-c4ccccc4)cc3)c2c1
active: growth inhibition [4] 101%
inactive: growth inhibition [1] 35% | inhibition [2] 11% | inhibition [3] -4% | outcome [5] | outcome [6] | outcome [7] | outcome [8]

Cc1ccc(-c2csc(C)n2)c(C)c1
inactive: growth inhibition [1] -3% | inhibition [2] 12% | inhibition [3] 3% | outcome [5] | outcome [6] | outcome [7] | outcome [8]
active: growth inhibition [4] 98%

CCN(CC)CCCNc1ncc2c(-c3ccc(NC(=O)Nc4cc(C(F)(F)F)ccc4F)c(F)c3)nn(C)c2n1
inactive: inhibition [3] 3% | outcome [5] | outcome [6] | outcome [7] | outcome [8]
active: growth inhibition [1] 68% | inhibition [2] 100% | growth inhibition [4] 94%

CCNC[C@@H](O)[C@H](Cc1ccccc1)NC(=O)c1cc2c3c(c1)c(CC)cn3CCS(=O)(=O)N2C
active: growth inhibition [1] 65% | growth inhibition [4] 99%
inactive: inhibition [2] 0% | inhibition [3] -4% | outcome [5] | outcome [6] | outcome [7] | outcome [8]

CC(C)c1ncc(-c2ccncc2)c(C2CCC(CNC(=O)c3ccncc3)CC2)n1 (stereo not given)
inactive: growth inhibition [1] 49% | inhibition [2] -6% | inhibition [3] 4% | outcome [5] | outcome [6] | outcome [7] | outcome [8]
active: growth inhibition [4] 85%

O=C(Nc1ccc(OC2CCN(Cc3ccc(F)cc3)C2)c(Cl)c1)c1ccccc1 (stereo not given)
inactive: inhibition [2] 11% | inhibition [3] 0% | outcome [5] | outcome [6] | outcome [7] | outcome [8]
active: growth inhibition [1] 86% | growth inhibition [4] 91%

O=C(C=Cc1ccc(Cl)c(Cl)c1)NCCCCCN1CCCC(CCCNC(=O)c2sc3ccccc3c2Cl)C1 (stereo not given)
active: inhibition [2] 82% | growth inhibition [4] 88%
inactive: growth inhibition [1] 32% | inhibition [3] -3% | outcome [5] | outcome [6] | outcome [7] | outcome [8]

COc1cccc(Nc2c(C(N)=O)cnc3ccc(-c4ccccc4)cc23)c1
inactive: inhibition [2] 2% | inhibition [3] -2% | outcome [5] | outcome [6] | outcome [7] | outcome [8]
active: growth inhibition [1] 99% | growth inhibition [4] 98%

CC(=O)Nc1ncc(C(=O)Nc2cccc(-c3ccc(-c4nc5ccc(C(F)(F)F)cc5[nH]4)s3)c2)s1
inactive: inhibition [3] 5% | outcome [5] | outcome [6] | outcome [7] | outcome [8]
active: growth inhibition [1] 99% | inhibition [2] 90% | growth inhibition [4] 101%

COc1ccccc1CNC(=O)C(=O)Nc1c(-c2ccccc2)[nH]c2ccccc12
inactive: inhibition [2] 0% | inhibition [3] -2% | outcome [5] | outcome [6] | outcome [7] | outcome [8]
active: growth inhibition [1] 91% | growth inhibition [4] 99%

COc1cc2nc(N3CCC(CNC(=O)/C=C/c4ccccc4F)CC3)nc(N)c2cc1OC
inactive: inhibition [2] -4% | inhibition [3] 5% | outcome [5] | outcome [6] | outcome [7] | outcome [8]
active: growth inhibition [1] 88% | growth inhibition [4] 100%

CC(=O)c1cccc2cc(C(=O)NC3CCC(CCN4CCc5ccc(C#N)cc5C4)CC3)[nH]c12 (stereo not given)
inactive: growth inhibition [1] 17% | inhibition [2] 12% | inhibition [3] -4% | outcome [5] | outcome [6] | outcome [7] | outcome [8]
active: growth inhibition [4] 100%

CC(=O)Nc1ccc(CN(C)C2CCN(c3cc(NC(=O)c4cccc(C)c4)ccn3)CC2)cc1
active: growth inhibition [4] 94%
inactive: growth inhibition [1] 13% | inhibition [2] -2% | inhibition [3] -1% | outcome [5] | outcome [6] | outcome [7] | outcome [8]

CCN(CC)CCOc1ccc(NC(=O)c2oc3ccccc3c2C=Cc2ccccc2)cc1
active: growth inhibition [1] 54% | inhibition [2] 51% | growth inhibition [4] 98%
inactive: inhibition [3] -2% | outcome [5] | outcome [6] | outcome [7] | outcome [8]

CCCC[C@H](NC(=O)OC(C)(C)C)C(=O)Nc1ccc(Cc2ccc(NC(=O)[C@H](CCCC)NC(=O)OC(C)(C)C)cc2)cc1
inactive: inhibition [2] 5% | inhibition [3] 3% | outcome [5] | outcome [6] | outcome [7] | outcome [8]
active: growth inhibition [1] 71% | growth inhibition [4] 95%

CNc1ccc(CNCc2cccc(-c3ccc(-c4nc5ccccc5[nH]4)cc3)c2)cc1
inactive: inhibition [2] 18% | inhibition [3] -5% | outcome [5] | outcome [6] | outcome [7] | outcome [8]
active: growth inhibition [1] 80% | growth inhibition [4] 102%

COc1cc(Cc2cnc(N)nc2N)cc(OC)c1OCCCCC(=O)O
inactive: growth inhibition [1] -1% | inhibition [2] -4% | inhibition [3] -4% | outcome [5] | outcome [6] | outcome [7] | outcome [8]
active: growth inhibition [4] 88%

COc1ccc2nccc([C@@H](O)CN3CCC(NCc4cc5ccccn5n4)CC3)c2c1
inactive: growth inhibition [1] 18% | inhibition [2] 7% | inhibition [3] -8% | outcome [5] | outcome [6] | outcome [7] | outcome [8]
active: growth inhibition [4] 99%

CC1(C)N=C(N)N=C(N)N1OCCSc1ccc(Cl)c(Cl)c1
inactive: inhibition [3] -1% | outcome [5] | outcome [6] | outcome [7] | outcome [8]
active: growth inhibition [1] 95% | inhibition [2] 65% | growth inhibition [4] 96%

COc1ccc(OC)c(NC(=O)c2c(-c3c(F)cccc3Cl)noc2C)c1
inactive: growth inhibition [1] 25% | inhibition [2] -1% | inhibition [3] -1% | outcome [5] | outcome [6] | outcome [7] | outcome [8]
active: growth inhibition [4] 94%

CCN(CCCN1CCCCC1)c1cc(C)nc(Nc2ccc(C)cc2Br)n1
active: growth inhibition [4] 95%
inactive: growth inhibition [1] 27% | inhibition [2] 49% | inhibition [3] 3% | outcome [5] | outcome [6] | outcome [7] | outcome [8]

Fc1cccc(COc2ccc(Nc3ncnc4sc(C#CCNC5CCC5)cc34)cc2Cl)c1
inactive: inhibition [2] 15% | inhibition [3] 9% | outcome [5] | outcome [6] | outcome [7] | outcome [8]
active: growth inhibition [1] 73% | growth inhibition [4] 100%

CN1CCC[C@H]1COc1ccc(CN2CC[C@H](NC(=O)c3ccc(Cl)c(Cl)c3)C2)cc1Cl
inactive: growth inhibition [1] 44% | inhibition [3] -2% | outcome [5] | outcome [6] | outcome [7] | outcome [8]
active: inhibition [2] 53% | growth inhibition [4] 97%

COc1ccc2nccc(N3C[C@H]4C[C@@H]3CN4CCNCc3ccc4c(n3)NC(=O)CS4)c2n1
active: growth inhibition [4] 99%
inactive: growth inhibition [1] 0% | inhibition [2] 21% | inhibition [3] 1% | outcome [5] | outcome [6] | outcome [7] | outcome [8]

Cc1cccc2[nH]c(-c3cccc(-c4cccc(NC(=O)CNC(=O)c5ccc(O)cc5)c4)c3)nc12
inactive: growth inhibition [1] 49% | inhibition [2] 9% | inhibition [3] -1% | outcome [5] | outcome [6] | outcome [7] | outcome [8]
active: growth inhibition [4] 94%
